Source: PubChem BioAssay (NCATS)
Records with an inconclusive call do not appear. Calls of active or inactive are those of the source. Unless noted, calls follow the shape of the dose curve; as a rule, active = well fitted curve in either direction with a large enough effect (not every such curve was filed as active); inconclusive = small, poorly fitted or top-dose-only effect, or another doubt; inactive = flat fitted curve, though single readings scatter.

Legend:
[1] = test system: HIV-1 nucleocapsid protein NCp7 (binding to TG oligonucleotide); test: HIV Nucleocapsid (AID 346; call rule not given here;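 also: potency is read from the fitted curve at half-maximal effect; potency is for inhibitors that block NC binding and lower polarization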); conditions: HIV-1 NC / fluorescein-TGTGTGTG probe, fluorescence polarization
Method in brief: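 Reagents dispensed (10 nM TG4xF, 100 nM HIV-1 NC), plates spun, compounds pin-transferred, then incubated 1 hr at room temperature before FP imaging. Buffer: Hepes pH 7.5, 250mM NaCl, 1uM ZnCl2, 100 uM TCEP, 5 mM 2-mercaptoethanol.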

[2] = AP1 Signaling Pathway (AID 357); conditions: ME-180 AP-1-bla reporter, EGF-induced, beta-lactamase ratio, 5 h; series mostly up to 17.2 µM; also: % is scaled to controls: 0 for no effect and ±100 for the full control effect
Method in brief: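 AP-1-bla ME-180 cells with beta-lactamase reporter under AP-1 response element, stimulated with EC50 EGF; compounds titrated, 5 hours at 37 degrees Celsius. CCF4 read at 460/530 nm ratio; positive and negative modulators judged by AC50.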

[3] = molecular target: Cytochrome P450 1A2 (Homo sapiens) (UniProt P05177); test: p450-cyp1a2 (AID 410; calls by dose curve; also: potency is read from the fitted curve at half-maximal effect;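 as to activity change, negative = inhibition: -100% = full effect of reference inhibitor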); conditions: recombinant CYP1A2, luciferin-ME demethylation, luminescence; series mostly up to 25.6 µM
Method in brief: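 Inhibition was calculated relative to 57 uM furafylline (full inhibition). The reaction used human CYP1A2 at 20nM with Luciferin-ME at its Km, 100uM, driven by an NADPH-regenerating system for 60 min at room temperature.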

[4] = NFAT Signaling Pathway (AID 444); conditions: Jurkat NFAT-bla M1, carbachol, beta-lactamase ratio, 5 h; at 7.69 µM (top of the series);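 also: carbachol stimulus at about its EC50 of 1 µM final; % is scaled to controls: 0 for no effect and ±100 for the full control effect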
Method in brief: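 Read-out: CCF4 FRET ratio (460 nm/530 nm) after 1 h RT dye loading, used for %activity and AC50 from titration series. Cells: Jurkat NFAT-β-lactamase/M1 line, treated with compound plus 1 uM carbachol for 5 h, 37 °C.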

[5] = Stat Signaling Pathway (AID 446); conditions: ME-180 SIE beta-lactamase reporter, IL-6 stimulated, 5 h; series mostly up to 17.2 µM;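 also: ME-180 cervical cancer cells given 40 pM IL-6 alongside compound; SIE-controlled beta-lactamase reporter measured as 460/530 nm FRET emission ratio; % is scaled to controls: 0 for no effect and ±100 for the full control effect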
Method in brief: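 ME-180 SIE-bla cells; overnight plating; cpd + IL-6 40 pM, 5 h, 37 C; LiveBLAzer 2.5 h RT; 460/530 nm emission ratio. Normalized to 300 pM IL-6 and 125 nM JAK inhibitor controls.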

[6] = molecular target: Glucocorticoid receptor (Homo sapiens) (UniProt P04150); test: GR-EFC Redistribution (AID 451; calls by dose curve; also: potency is read from the fitted curve at half-maximal effect); conditions: CHO-K1 GR-EFC translocation, beta-gal luminescence, 2 h
Method in brief: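 Translocation of GR-ED fusion to nuclear EA restores b-gal, read by luminescence after 1 h room-temperature detection. Engineered CHO-K1 biosensor cells, 1,000/well, exposed 2 h at 37 C to titrations up to 46 uM final.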

[7] = molecular target: 3',5'-cyclic-AMP phosphodiesterase 4B (Homo sapiens) (UniProt Q07343); test: qHTS Assay for Inhibitors of PDE-IV (AID 607; active = well fitted activation curve with a large enough effect in the main read-out, with a control signal flat, not every such curve was filed as active; also: % of control where 0% means no effect); conditions: HEK293 ACTOne CNG channel cells, membrane potential fluorescence; series mostly up to 22.9 µM
Method in brief: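 ACTOne HEK293 cells carry a modified cAMP-gated CNG channel and express endogenous PDE4; plated 1000 cells/well, compounds up to 22.9 uM final. Membrane-potential dye fluorescence (ex 535/em 590) was read; parental cells received 10 uM forskolin + 100 uM RO 20-1724.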

[8] = molecular target: Cytochrome P450 3A4 (Homo sapiens) (UniProt P08684); test: qHTS Assay for Inhibitors and Substrates of Cytochrome P450 3A4 (AID 884; active = well fitted curve in the direction sought with a large enough effect; an effect the other way counts as inactive or inconclusive; also: nearly all actives have a fitted effect of over 50% in size; also: potency is read from the fitted curve at half-maximal effect); conditions: recombinant CYP3A4, Luciferin-PPXE luminescence; series mostly up to 57.1 µM
Method in brief: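 20 nM human CYP3A4 with 25 uM Luciferin-PPXE (at KM) in 200 mM KPO4, preincubated 10 min with compound; NADPH regeneration started a 60 min RT reaction. Luciferin detected by luminescence, normalized to 57 uM ketoconazole as full inhibition.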

[9] = molecular target: Cytochrome P450 3A4 (Homo sapiens) (UniProt P08684); test: qHTS Assay for Activators of Cytochrome P450 3A4 (AID 885; active = well fitted curve in the direction sought with a large enough effect; an effect the other way counts as inactive or inconclusive; also: nearly all actives have a fitted effect of over 65% in size; also: potency is read from the fitted curve at half-maximal effect); conditions: recombinant CYP3A4, Luciferin-PPXE luminescence, 60 min; series mostly up to 57.1 µM
Method in brief: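 20nM CYP3A4 + 25uM Luciferin-PPXE (=KM), 200mM KPO4; cpd 10 min RT; NADPH regen, 60 min RT; stop w/ detection buffer, 20 min; luminescence. Normalized to 57 uM ketoconazole.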

[10] = molecular target: Cytochrome P450 2D6 (Homo sapiens) (UniProt P10635); test: qHTS Assay for Inhibitors and Substrates of Cytochrome P450 2D6 (AID 891; active = well fitted curve in the direction sought with a large enough effect; an effect the other way counts as inactive or inconclusive; also: potency is read from the fitted curve at half-maximal effect; nearly all actives have a fitted effect of over 60% in size); conditions: recombinant CYP2D6, luciferin-ME EGE luminescence; series mostly up to 57.1 µM
Method in brief: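 Human CYP2D6 (5 nM) with 30 uM Luciferin-ME EGE (at Km) in 100 mM KPO4, compound preincubated 10 min, then NADPH regeneration system for 60 min at room temperature. Luciferin read by luminescence; normalized to 1.43 uM quinidine.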

[11] = qHTS Assay for Lipid Storage Modulators (AID 1519; calls by dose curve); conditions: Drosophila S3 cells, BODIPY lipid droplet/cell ratio, laser cytometry, cells loaded with oleic acid; for activity change, negative = inhibition: at 57.5 µM (top of the series)
Method in brief: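 Cells seeded at 5,000 per well were treated with compounds over a concentration series and loaded with oleic acid (400 uM, as added). Lipid droplet fluorescence (488 nm excitation, 500-530 nm channel) was read by laser-scanning cytometry and normalized to 20 uM Triacsin C.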

[12] = Primary qHTS for small molecule stabilizers of the endoplasmic reticulum resident proteome: Secreted ER Calcium Modulated Protein (SERCaMP) assay (AID 1508630; active = well fitted curve in the direction sought with a large enough effect; an effect the other way counts as inactive or inconclusive; also: % is scaled to controls: 0 for no effect and ±100 for the full control effect); conditions: SH-SY5Y GLuc-SERCaMP (Gaussia luciferase released on ER calcium loss) secretion, thapsigargin, luminescence; series mostly up to 38.4 µM
Method in brief: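 GLuc-SERCaMP-expressing SH-SY5Y cells, pretreated 16 h with compound, are challenged with thapsigargin to empty ER calcium stores; after 4 h, coelenterazine is added directly to the medium and luminescence is imaged.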

[13] = molecular target: Lysosomal acid glucosylceramidase (Homo sapiens) (UniProt P04062); test: Glucocerebrosidase-p2 (AID 348; in the data active = potency below about 10 µM; also: potency is read from the fitted curve at half-maximal effect); conditions: purified GBA, blue fluorogenic substrate, 40 min
Method in brief: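 Compounds titrated from 0.6 nM upwards against 0.2 nM enzyme in pH 5.9 citric acid/KH2PO4, taurocholate, tween-20; blue fluorogenic substrate 80 uM, 40 min room temperature, stopped and read Ex 365/Em 440 for AC50.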

[14] = molecular target: Mitogen-activated protein kinase 10 (Mus musculus) (UniProt Q61831); test: JNK3 AlphaScreen Assay (AID 530); conditions: JNK3 lysate, c-Jun phosphorylation; series mostly up to 57.1 µM
Method in brief: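 Room-temperature AlphaScreen kinase assay; pre-activated HepG2 lysate as JNK3 source, biotin-GST-cJun(1-79) substrate, 10 uM ATP, compound 15 min preincubation.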

[15] = measured here: cell count channel max response
[16] = measured here: lipid channel max response

Cytochrome P450 2D6 (Homo sapiens), sequence (P10635 whole entry, looked up): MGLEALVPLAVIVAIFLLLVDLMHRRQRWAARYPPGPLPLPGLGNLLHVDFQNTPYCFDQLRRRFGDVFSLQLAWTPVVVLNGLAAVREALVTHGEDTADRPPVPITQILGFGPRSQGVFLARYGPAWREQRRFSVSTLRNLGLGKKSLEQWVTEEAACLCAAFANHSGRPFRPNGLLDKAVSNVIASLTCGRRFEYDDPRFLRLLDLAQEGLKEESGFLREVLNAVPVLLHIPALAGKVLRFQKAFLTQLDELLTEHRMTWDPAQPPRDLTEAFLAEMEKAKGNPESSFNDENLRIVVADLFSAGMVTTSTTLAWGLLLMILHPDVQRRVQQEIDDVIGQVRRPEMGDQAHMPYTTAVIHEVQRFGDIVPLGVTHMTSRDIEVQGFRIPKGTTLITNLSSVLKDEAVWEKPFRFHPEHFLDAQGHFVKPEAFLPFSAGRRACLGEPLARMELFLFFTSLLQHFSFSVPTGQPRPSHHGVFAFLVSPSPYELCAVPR
Glucocorticoid receptor (Homo sapiens), sequence (P04150 whole entry, looked up, the tested form may be a part): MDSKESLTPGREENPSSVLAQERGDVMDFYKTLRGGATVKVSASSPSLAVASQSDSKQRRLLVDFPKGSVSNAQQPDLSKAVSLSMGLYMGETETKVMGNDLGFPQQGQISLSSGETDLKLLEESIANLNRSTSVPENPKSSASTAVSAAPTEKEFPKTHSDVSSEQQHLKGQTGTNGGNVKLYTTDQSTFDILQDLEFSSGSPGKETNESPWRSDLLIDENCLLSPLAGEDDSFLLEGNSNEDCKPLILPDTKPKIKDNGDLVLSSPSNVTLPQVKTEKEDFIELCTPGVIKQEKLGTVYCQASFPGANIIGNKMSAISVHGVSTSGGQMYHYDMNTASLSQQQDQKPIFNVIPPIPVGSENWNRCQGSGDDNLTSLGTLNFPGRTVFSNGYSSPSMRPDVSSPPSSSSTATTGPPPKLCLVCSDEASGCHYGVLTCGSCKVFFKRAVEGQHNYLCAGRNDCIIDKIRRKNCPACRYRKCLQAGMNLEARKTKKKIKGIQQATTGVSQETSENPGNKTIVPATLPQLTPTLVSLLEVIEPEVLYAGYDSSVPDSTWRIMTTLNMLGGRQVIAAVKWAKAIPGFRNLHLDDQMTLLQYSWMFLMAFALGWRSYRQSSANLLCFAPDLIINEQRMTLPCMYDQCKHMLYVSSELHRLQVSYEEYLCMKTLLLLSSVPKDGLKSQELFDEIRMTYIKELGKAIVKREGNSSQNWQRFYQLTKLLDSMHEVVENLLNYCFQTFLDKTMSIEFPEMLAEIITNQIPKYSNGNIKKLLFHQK
Cytochrome P450 1A2 (Homo sapiens), sequence (P05177 whole entry, looked up): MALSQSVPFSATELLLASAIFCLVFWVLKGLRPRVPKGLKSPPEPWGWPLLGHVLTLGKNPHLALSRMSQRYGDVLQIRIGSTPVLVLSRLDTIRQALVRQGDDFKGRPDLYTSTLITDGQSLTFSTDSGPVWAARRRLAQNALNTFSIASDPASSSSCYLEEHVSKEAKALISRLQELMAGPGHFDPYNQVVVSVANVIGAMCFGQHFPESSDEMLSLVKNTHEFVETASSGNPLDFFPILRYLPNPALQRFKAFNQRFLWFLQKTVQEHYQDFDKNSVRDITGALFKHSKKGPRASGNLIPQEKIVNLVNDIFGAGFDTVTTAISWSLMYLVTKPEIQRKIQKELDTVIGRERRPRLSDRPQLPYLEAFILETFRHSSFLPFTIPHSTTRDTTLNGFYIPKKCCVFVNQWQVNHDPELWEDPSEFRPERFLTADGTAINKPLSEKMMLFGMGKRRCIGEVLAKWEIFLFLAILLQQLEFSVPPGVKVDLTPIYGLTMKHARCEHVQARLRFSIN
Lysosomal acid glucosylceramidase (Homo sapiens), sequence (P04062 whole entry, looked up): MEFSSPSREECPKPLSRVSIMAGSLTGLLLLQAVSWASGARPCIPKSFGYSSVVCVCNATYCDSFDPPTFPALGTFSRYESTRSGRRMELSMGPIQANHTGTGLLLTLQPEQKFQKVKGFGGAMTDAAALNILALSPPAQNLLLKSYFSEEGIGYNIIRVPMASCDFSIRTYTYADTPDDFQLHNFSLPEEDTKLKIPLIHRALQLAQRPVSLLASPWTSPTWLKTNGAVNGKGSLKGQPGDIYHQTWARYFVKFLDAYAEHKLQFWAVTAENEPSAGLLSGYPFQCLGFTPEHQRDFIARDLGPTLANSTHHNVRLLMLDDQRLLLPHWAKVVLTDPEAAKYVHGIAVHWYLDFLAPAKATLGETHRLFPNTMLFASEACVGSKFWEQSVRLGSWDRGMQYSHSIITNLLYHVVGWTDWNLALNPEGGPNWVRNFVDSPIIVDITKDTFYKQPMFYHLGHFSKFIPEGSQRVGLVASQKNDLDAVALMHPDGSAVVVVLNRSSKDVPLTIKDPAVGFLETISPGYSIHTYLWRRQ
3',5'-cyclic-AMP phosphodiesterase 4B (Homo sapiens), sequence (Q07343 whole entry, looked up): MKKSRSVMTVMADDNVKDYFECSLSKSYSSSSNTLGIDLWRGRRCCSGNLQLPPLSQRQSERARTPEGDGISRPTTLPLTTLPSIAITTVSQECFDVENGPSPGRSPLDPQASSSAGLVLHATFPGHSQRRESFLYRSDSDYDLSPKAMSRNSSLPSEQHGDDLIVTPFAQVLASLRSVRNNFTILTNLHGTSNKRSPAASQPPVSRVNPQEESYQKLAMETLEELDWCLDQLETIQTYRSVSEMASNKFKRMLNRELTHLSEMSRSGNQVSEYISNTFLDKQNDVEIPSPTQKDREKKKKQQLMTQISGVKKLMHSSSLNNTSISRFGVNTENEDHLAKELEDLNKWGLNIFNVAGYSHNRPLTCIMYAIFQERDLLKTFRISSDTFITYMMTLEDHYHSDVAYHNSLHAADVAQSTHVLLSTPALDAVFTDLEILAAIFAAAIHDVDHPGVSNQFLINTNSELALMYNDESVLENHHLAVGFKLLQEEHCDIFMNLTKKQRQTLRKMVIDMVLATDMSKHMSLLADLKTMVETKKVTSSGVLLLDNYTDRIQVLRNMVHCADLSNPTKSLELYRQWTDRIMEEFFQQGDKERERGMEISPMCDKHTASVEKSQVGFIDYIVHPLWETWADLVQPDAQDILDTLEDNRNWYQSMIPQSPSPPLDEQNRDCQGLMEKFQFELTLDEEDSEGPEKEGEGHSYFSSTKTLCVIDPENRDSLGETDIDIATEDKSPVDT
Cytochrome P450 3A4 (Homo sapiens), sequence (P08684 whole entry, looked up): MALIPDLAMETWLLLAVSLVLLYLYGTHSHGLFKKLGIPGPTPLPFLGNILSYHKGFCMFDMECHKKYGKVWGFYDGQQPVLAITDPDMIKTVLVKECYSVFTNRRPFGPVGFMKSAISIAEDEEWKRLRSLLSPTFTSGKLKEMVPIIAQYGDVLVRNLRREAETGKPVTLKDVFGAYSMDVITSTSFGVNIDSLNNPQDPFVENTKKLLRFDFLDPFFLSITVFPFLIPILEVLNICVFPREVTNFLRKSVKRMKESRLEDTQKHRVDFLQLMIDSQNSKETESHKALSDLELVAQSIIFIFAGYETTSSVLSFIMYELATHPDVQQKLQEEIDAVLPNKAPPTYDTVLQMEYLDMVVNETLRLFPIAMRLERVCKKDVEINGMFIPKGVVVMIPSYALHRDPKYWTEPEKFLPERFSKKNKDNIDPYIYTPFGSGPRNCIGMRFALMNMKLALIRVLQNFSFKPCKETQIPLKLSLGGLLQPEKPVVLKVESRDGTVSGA

SMILES	Potency [1]	outcome [2]	Potency [3]	activity change, negative = inhibition [4]	outcome [5]	Potency [6]	Potency [7]	Potency [8]	Potency [9]	Potency [10]	activity change, negative = inhibition [11]	max response [11, 15]	max response [11, 16]	outcome [12]	Potency [13]	outcome [14]
N#Cc1ccc(CN2CC[C@@]3(CCCN(C(=O)Oc4ccccc4)C3)C2)cc1	> 20 µM (inactive)	inactive	12.6 µM (active)	-16.4% (inactive)	inactive	> 46 µM (inactive)	inactive	7.94 µM (active)	inactive	3.16 µM (active)	4.98% (inactive)	20.4%	28.4%	inactive		
c1ccc(N2CC[C@@]3(CCCNC3)C2)nc1	> 20 µM (inactive)	inactive	inactive		inactive	> 46 µM (inactive)	inactive		inactive		2.13% (inactive)	12.4%	16.2%	inactive	> 11.4 µM (inactive)	inactive
O=C(Nc1cccc(F)c1)N1CC2(CCNCC2)C1	> 20 µM (inactive)	inactive	inactive		inactive	> 46 µM (inactive)	inactive				3.38% (inactive)	6.28%	12.8%	inactive		inactive
O=C(c1cnccn1)N1CCC2(CC1)CN(Cc1ccncc1)C2	> 20 µM (inactive)	inactive		-23.5% (inactive)	inactive	> 46 µM (inactive)	inactive				2.96% (inactive)	-1.92%	3.49%	inactive	> 11.4 µM (inactive)	inactive
c1csc(CN2CCC3(CCNCC3)CC2)n1	> 20 µM (inactive)	inactive		-5.8% (inactive)	inactive	> 46 µM (inactive)	inactive				-2.74% (inactive)	11.7%	11%	inactive	> 11.4 µM (inactive)	inactive
CC(C)CN1CCC2(CC1)CCN(S(C)(=O)=O)CC2	> 20 µM (inactive)	inactive		6.76% (inactive)		> 46 µM (inactive)	inactive			0.794 µM (active)	-1.49% (inactive)	-15.1%	-17.2%	inactive	> 11.4 µM (inactive)	inactive
CS(=O)(=O)N1CCC2(CC1)CN(Cc1ccncc1)C2	> 20 µM (inactive)	inactive	inactive	6.37% (inactive)	inactive	> 46 µM (inactive)			inactive		4.09% (inactive)	21.7%	27.2%	inactive	> 11.4 µM (inactive)	inactive
c1cnc(N2CCCC3(CCNCC3)C2)nc1	> 20 µM (inactive)	inactive		-26.8% (inactive)	inactive	> 46 µM (inactive)	inactive				7.13% (inactive)	9.32%	19.3%	inactive	> 11.4 µM (inactive)	inactive
O=C(Nc1cccc(F)c1)N1CC[C@@]2(CCCN(C(=O)Oc3ccccc3)C2)C1	> 20 µM (inactive)	inactive	15.8 µM (active)	-6.58% (inactive)	inactive	> 46 µM (inactive)			inactive		7.1% (inactive)	6.61%	19.8%	inactive		
CC(C)CN1CC[C@@]2(CCCN(C(=O)c3ccncc3)C2)C1	> 20 µM (inactive)	inactive		-22.2% (inactive)	inactive	> 46 µM (inactive)	inactive				2.73% (inactive)	-1.41%	4.49%	inactive	> 11.4 µM (inactive)	inactive
c1cnc(N2CC[C@@]3(CCCNC3)C2)nc1		inactive	25.1 µM (active)	-23.9% (inactive)	inactive	> 46 µM (inactive)	inactive		inactive	7.94 µM (active)	6.19% (inactive)	20.5%	29%	inactive	> 11.4 µM (inactive)	inactive
O=C(c1ccco1)N1CCC[C@@]2(CCN(Cc3ccncc3)C2)C1	> 20 µM (inactive)	inactive	3.98 µM (active)	-1.52% (inactive)	inactive	> 46 µM (inactive)			inactive		3.05% (inactive)	6.21%	9.36%	inactive	> 11.4 µM (inactive)	inactive
O=C(Nc1ccccc1)N1CC[C@@]2(CCCNC2)C1	> 20 µM (inactive)	inactive		19.4% (inactive)	inactive	> 46 µM (inactive)	inactive				-3.27% (inactive)	4.57%	3%	inactive	> 11.4 µM (inactive)	
O=C(Nc1cccc(F)c1)N1CC2(CCN(C(=O)Oc3ccccc3)CC2)C1	> 20 µM (inactive)	inactive	12.6 µM (active)	16.5% (inactive)	inactive	> 46 µM (inactive)	inactive	inactive	12.6 µM (active)		5.68% (inactive)	-9.16%	-1.47%	inactive	> 11.4 µM (inactive)	inactive
